The values that follow come from PubChem BioAssay (Tox21).

A number with no mark means an inactive call. Results filed as inconclusive are left out. Calls of active or inactive are those of the source. Unless noted, calls come from the whole dose curve.

Assay [1] can be described thus: qHTS assay to identify small molecule agonists of the sonic hedgehog signaling (Shh) pathway (AID 1259368).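 Note: NIH/3T3-derived 3T3Gli1-Luc cells carrying a stable Gli1-driven firefly luciferase reporter; series mostly up to about 92 µM; nearly all actives have a fitted effect of over 15% in size.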 In outline: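 3T3Gli1-Luc (NIH/3T3 clone, stable Gli1-Luc); 4 hr pre-incubation, then cpd in DMSO 24 hr, 37 C/5% CO2; luciferase reagent 30 min RT; luminescence.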
For orientation: qHTS replaces the single test concentration by a dilution series.

The nature of assay [2]: qHTS assay to identify small molecule antagonists of the sonic hedgehog signaling (Shh) pathway (AID 1259369). Note: nearly all actives have a fitted effect of over 45% in size. Note: potency is the fitted concentration of half-maximal effect. In outline: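 3T3Gli1-Luc, conditioned-medium-stimulated, 24hr cpd, 37C/5% CO2; Gli1-driven firefly Luc luminescence after 30min RT with luciferase reagent. Cells plated 4hr before cpd.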
Assay [3] concerns the target Estrogen receptor beta (Homo sapiens) (UniProt Q92731). Put plainly: qHTS assay to identify small molecule antagonists of the estrogen receptor beta (ER-beta) signaling pathway (AID 1259378; active = well fitted inhibition curve with a large enough effect in the signal ratio in the repeat runs, not every such curve was filed as active; the % refers to the signal ratio). In outline:
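ER-beta-UAS-bla HEK293T (GripTite) cells in 2% charcoal-stripped FBS medium were preincubated 6 hr at 37C, dosed with compound, then stimulated with 1 nM E2 (final) for 16 hr; beta-lactamase reporter read by B/G FRET fluorescence after 2 hr substrate loading.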

Assay [4] can be described thus: qHTS assay to identify small molecule agonists of the androgen receptor (AR) signaling pathway in the presence of an antagonist - cell viability counter screen (AID 1259379; active = well fitted curve in the direction sought with a large enough effect in the repeat runs; an effect the other way counts as inactive or inconclusive; note: nearly all actives have a fitted effect of over 25% in size; note: potency is the fitted concentration of half-maximal effect). In outline: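 Cells: MDA-kb2 (MMTV-luc, AR and GR elements), 3,000/well, 5 hr settle. Added: nilutamide 3.0uM final, then compounds (15 conc.). Incubation: 16 hr, 37C, no CO2. Read-out: CellTiter-Fluor, 1 hr, fluorescence.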

Assay [5] in a line: qHTS assay to identify small molecule agonists of the estrogen receptor beta (ER-beta) signaling pathway - cell viability counter screen (AID 1259380; active = well fitted curve in the direction sought with a large enough effect in the repeat runs; an effect the other way counts as inactive or inconclusive; note: nearly all actives have a fitted effect of over 30% in size; note: potency is the fitted concentration of half-maximal effect). The gist of the method: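 HEK293T ER-beta-UAS-bla; 2% CS-FBS; 6 hr pre-plate, 16 hr cpd at 37C/5% CO2; LiveBLAzer read first, then CellTiter-Glo 30 min RT, luminescence.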
A short description of assay [6]: qHTS assay to identify small molecule antagonists of the estrogen receptor beta (ER-beta) signaling pathway - cell viability counter screen (AID 1259382; active = well fitted curve in the direction sought with a large enough effect in the repeat runs; an effect the other way counts as inactive or inconclusive; note: nearly all actives have a fitted effect of over 55% in size; note: potency is the fitted concentration of half-maximal effect). The gist of the method: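 Cells: ER-beta-UAS-bla HEK293T, 2,000/well, 2% CS-FBS, 6 hr settle. Cpd + E2 (1nM final), 16 hr, 37C/5% CO2. Bla FRET substrate 2 hr RT, then CellTiter-Glo 30 min RT, luminescence.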
Assay [7] is described as follows: qHTS assay to identify small molecule agonists or antagonists of the thyroid stimulating hormone receptor (TSHR) signaling pathway - wild type cell line counter screen (AID 1259384). In outline:
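Wild-type HEK293 cells were plated 18 h at 37 C/5% CO2, pin-dosed with compound plus Ro20-1724 medium, held 30 min at room temperature, then given cAMP-d2 and anti-cAMP-cryptate; fluorescence was read after 1 h. Fifteen concentrations, triplicate.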

The target in assay [8] is Androgen receptor (Homo sapiens) (UniProt P10275). Put plainly: qHTS assay to identify small molecule agonists of the androgen receptor (AR) signaling pathway in the presence of an antagonist (AID 1259381). Note: nearly all actives have a fitted effect of over 15% in size. In outline:
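MDA-kb2 cells, 3,000/well, rested 5hr at 37C/0% CO2 → nilutamide 3.0uM final or buffer → compounds, 15 conc. → 16hr at 37C → ONE-Glo, 30min RT → luminescence.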

Assay [9] has as its target Estrogen receptor (Homo sapiens) (UniProt P03372). Put plainly: qHTS assay to identify small molecule agonists of the estrogen receptor alpha (ER-alpha) signaling pathway in the presence of an antagonist (AID 1259383). Note: nearly all actives have a fitted effect of over 15% in size. Note: potency is the fitted concentration of half-maximal effect. The gist of the method:
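VM7Luc4E2, endog. ER-alpha + 4×ERE-luc; charcoal-stripped FBS, phenol red-free, 5 d; 24hr plating; +10.0nM ICI-182,780 (final); cpds 15 conc, 22hr, 37C/5% CO2; ONE-Glo luminescence.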

Sequence of Estrogen receptor beta (Homo sapiens) (Q92731 whole entry, looked up): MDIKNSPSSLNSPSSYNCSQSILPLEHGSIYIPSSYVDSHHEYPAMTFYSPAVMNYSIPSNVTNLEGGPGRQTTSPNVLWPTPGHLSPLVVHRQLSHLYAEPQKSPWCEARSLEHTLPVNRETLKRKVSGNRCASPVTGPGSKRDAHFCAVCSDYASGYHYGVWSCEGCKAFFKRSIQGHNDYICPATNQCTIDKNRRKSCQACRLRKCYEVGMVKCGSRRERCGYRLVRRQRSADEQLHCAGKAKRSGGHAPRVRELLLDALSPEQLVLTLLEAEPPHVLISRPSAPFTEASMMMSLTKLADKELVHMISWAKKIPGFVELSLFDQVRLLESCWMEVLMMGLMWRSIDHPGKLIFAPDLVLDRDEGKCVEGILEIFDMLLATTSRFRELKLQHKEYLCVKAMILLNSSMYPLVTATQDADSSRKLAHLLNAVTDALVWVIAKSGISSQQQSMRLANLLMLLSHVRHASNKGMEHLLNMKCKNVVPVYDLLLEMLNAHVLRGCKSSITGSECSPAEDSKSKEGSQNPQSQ
Sequence of Androgen receptor (Homo sapiens) (P10275 whole entry, looked up): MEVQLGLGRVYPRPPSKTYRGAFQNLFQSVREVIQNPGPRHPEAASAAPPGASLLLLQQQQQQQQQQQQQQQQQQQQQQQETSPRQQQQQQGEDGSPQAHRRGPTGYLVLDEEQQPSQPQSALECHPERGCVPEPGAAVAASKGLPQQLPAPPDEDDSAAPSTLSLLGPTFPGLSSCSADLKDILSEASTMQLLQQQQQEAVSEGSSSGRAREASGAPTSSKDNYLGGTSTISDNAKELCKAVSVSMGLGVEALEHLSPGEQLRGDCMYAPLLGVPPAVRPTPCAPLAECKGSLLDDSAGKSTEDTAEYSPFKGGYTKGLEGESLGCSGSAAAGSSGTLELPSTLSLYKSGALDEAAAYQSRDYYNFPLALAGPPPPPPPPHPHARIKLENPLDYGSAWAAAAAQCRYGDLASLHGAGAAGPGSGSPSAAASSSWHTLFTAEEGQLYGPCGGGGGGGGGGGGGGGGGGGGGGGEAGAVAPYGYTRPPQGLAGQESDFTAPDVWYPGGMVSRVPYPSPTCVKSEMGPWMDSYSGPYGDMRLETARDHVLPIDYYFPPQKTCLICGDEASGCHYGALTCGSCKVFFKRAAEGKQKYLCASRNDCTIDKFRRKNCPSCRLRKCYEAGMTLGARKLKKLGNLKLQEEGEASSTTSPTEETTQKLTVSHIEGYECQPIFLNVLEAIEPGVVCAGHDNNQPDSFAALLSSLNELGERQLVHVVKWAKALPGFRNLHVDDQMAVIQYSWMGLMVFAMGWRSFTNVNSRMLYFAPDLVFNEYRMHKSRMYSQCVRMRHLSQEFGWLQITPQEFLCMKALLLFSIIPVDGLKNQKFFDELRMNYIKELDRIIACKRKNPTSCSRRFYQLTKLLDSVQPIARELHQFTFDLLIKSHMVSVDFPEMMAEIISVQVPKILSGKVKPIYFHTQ
Sequence of Estrogen receptor (Homo sapiens) (P03372 whole entry, looked up): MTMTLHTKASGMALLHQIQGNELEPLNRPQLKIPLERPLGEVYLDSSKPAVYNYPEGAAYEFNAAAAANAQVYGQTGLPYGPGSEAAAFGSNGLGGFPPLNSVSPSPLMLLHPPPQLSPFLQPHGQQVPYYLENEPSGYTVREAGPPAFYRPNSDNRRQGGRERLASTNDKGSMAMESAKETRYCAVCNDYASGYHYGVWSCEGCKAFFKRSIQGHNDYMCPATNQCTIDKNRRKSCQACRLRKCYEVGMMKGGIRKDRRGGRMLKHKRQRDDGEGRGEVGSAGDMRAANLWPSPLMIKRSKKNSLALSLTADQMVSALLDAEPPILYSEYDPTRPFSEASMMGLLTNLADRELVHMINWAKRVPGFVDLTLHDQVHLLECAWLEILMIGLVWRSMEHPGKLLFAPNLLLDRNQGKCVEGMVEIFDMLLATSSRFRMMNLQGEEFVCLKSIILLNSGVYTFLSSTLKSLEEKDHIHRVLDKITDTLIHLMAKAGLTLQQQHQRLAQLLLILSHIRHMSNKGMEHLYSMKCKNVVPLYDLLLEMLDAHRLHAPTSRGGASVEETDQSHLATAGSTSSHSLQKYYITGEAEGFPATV

As for `Cc1ccc(Cl)cc1N`, the Potency entry in assay [1], in assay [2], in [3], in assay [4], in [5] and in assay [6] was “inactive” each time. Moreover, in assay [7], the Potency result was “inactive”.
In the case of `CCOC(=O)Oc1ccc(CCNC(=O)[C@H](CCSC)NC(C)=O)cc1OC(=O)OCC`, the Potency result in assay [1], in [2], in [4], in [5], in [8] and in assay [6] was “inactive” throughout. In addition, the Potency entry in [9] and in [7] was “inactive” in each case.
Take `CC(C)OC(=O)c1ccccc1C(=O)OC(C)C`: the Potency entry in assay [1], in assay [2], in assay [4], in assay [5], in [6] and in assay [9] was “inactive” in each case. Besides, the Potency entry in assay [7] is “inactive”.
On to `Cc1ccc2c(c1[N+](=O)[O-])C(=O)c1ccccc1C2=O`, for which the Potency entry in assay [1], in assay [2], in assay [4], in assay [5], in assay [6] and in assay [7] was “inactive” each time. Besides, the Potency in assay [9] is 3.37 µM (active).
Consider `CCN(CC)C(=O)N1CCN(C)CC1`, for which the Potency result in assay [1], in assay [2], in assay [3], in assay [4], in assay [5] and in assay [6] was “inactive” throughout. Further, the Potency result in [7] is “inactive”.
In the case of `CC(=O)NNC(C)=O`, the Potency entry in assay [1], in assay [2], in [4], in assay [5], in [6] and in [9] was “inactive” in each case. The Potency entry in [7] is “inactive”.
Regarding `O=C(O)c1ccc(O)cc1O`, the Potency result in assay [1], in [2], in [3], in assay [4], in assay [5] and in assay [6] was “inactive” throughout. The Potency entry in [7] is “inactive”.
Take `O=C(Oc1ccccc1)c1ccc2ccccc2c1O`: the Potency result in [1], in assay [2], in assay [4], in assay [5], in [8] and in [6] was “inactive” in each case. The Potency entry in assay [7] is “inactive”.
As for `O=C1[C@@H]2[C@H]3CC[C@H](C3)[C@@H]2C(=O)N1CCCCN1CCN(c2ncccn2)CC1`, the Potency entry in assay [1], in assay [2], in assay [4], in assay [5], in assay [6] and in assay [9] was “inactive” in each case. For the same molecule, the Potency result in [7] was “inactive”.
For `CCN(CC)CCOC(=O)C(c1ccccc1)c1ccccc1`, the Potency entry in assay [1], in [2], in assay [3], in [4], in assay [6] and in assay [7] was “inactive” each time.
Consider `CCN(Cc1cccc(S(=O)(=O)O)c1)c1ccc(C(=C2C=CC(=[N+](CC)Cc3cccc(S(=O)(=O)O)c3)C=C2)c2ccccc2S(=O)(=O)[O-])cc1`, for which the Potency entry in [1], in assay [3] and in [9] was “inactive” in each case. Besides, the Potency in assay [2] was 3.08 µM (active); in assay [4] it was 17.3 µM (active).
As for `CC(=O)N[C@@H](Cc1ccc(O)cc1)C(=O)O`, the Potency entry in [1], in assay [2], in assay [3], in assay [4], in [5] and in assay [6] was “inactive” each time. Moreover, the Potency entry in [7] is “inactive”.
For the molecule `CC(=O)Oc1cccc(O)c1`, the Potency result in [1], in [2], in [3], in assay [4], in assay [6] and in assay [9] was “inactive” in each case. Moreover, the Potency result in [7] is “inactive”.
In the case of `O=C(O)/C=C/c1ccc(O)c(O)c1`, the Potency entry in assay [1], in assay [2], in assay [4], in [5], in assay [8] and in assay [6] was “inactive” throughout.
Regarding `CN1CCCN(C(c2ccccc2)c2ccc(Cl)cc2)CC1` (stereo not drawn), the Potency result in assay [1], in [8], in [9] and in assay [7] was “inactive” in each case. The Potency in assay [2] was 5.96 µM (active); in assay [4], 26.6 µM (active); in assay [5], 13.3 µM (active); in assay [6] it was 13.3 µM (active).
Consider `CCOC(=O)N1CCC(Nc2ccc(Cl)cc2N)CC1`, for which the Potency entry in assay [1], in [4], in assay [5], in assay [8], in [6] and in assay [9] was “inactive” in each case. Further, the Potency entry in assay [7] was “inactive”. In assay [2], the Potency was 2.98 µM (active).
As to `CC(CCc1ccc(O)cc1)NCCc1ccc(O)c(O)c1` (stereo not drawn), the Potency result in assay [1], in assay [2], in assay [4], in assay [5], in assay [6] and in assay [9] was “inactive” each time. Further, in assay [7], the Potency entry is “inactive”.
